Experimental findings from ChEMBL document CHEMBL3988442, “University of Dundee, Small-Polar-MMV Screening Library” (2021) are described below.

Hit rate of the full screen: of about 48,000 compounds, about 13,000 (27%) showed an effect of 50% or more. This is one part of the list.

This experiment has as its system Wolbachia pipientis. Nature of the experiment: Anti-Wolbachia Cell-Based Screen. Format: functional. Also on record: scale not given: in the data most compounds retested in dose-response had high values. To be noted: 5 µM.
For `Cc1cncc(NCc2ccccc2N2CCOCC2)c1`, the “Percent Effect” value is given as 0.5273%.
In the case of `O=C(c1ccccc1Cl)N1CC[C@H](O)[C@@H](N2CCOCC2)CC1`, the “Percent Effect” value is 95.8%.
As to `COCC1CN(Cc2c(C)noc2C)Cc2ccnn2C1.O=C(O)C(F)(F)F.O=C(O)C(F)(F)F` (stereo not drawn), the “Percent Effect” value was -2.816%.
`CC(C)(C)CNC(=O)CNC(=O)C1CC1`: the “Percent Effect” value is -0.05069%.
Under `O=C(c1cc2c([nH]c1=O)CCC2)N1CCCC1c1ccccc1` (stereo not drawn) stands -12.47%.
In the case of `Cn1nnc(NCc2ccccc2OCc2ccc(Cl)cc2)n1`, the “Percent Effect” value is listed as 119%.
The same measure for `CC(=O)Nc1nc(C2CCN(C(C)C)CC2)cs1`: 119.6%.
Take `CCN1CCOCC12CCN(C(=O)c1ccsc1)CC2.O=C(O)C(F)(F)F`: the “Percent Effect” value amounted to -8.879%.
Under `O=C(COc1ccccc1F)N1CCCCC1c1ccn2ccnc2n1` (stereo not drawn) stands 107.9%.
Take `O=C1CC[C@H]2CN(Cc3cccc(F)c3)CC[C@H]2N1CCc1c[nH]cn1`: the “Percent Effect” value was determined as -2.492%.
Consider `Cc1ccc(-c2nc(CN3CCn4c(nnc4C4CC4)C3)co2)cc1`, for which the “Percent Effect” value is -3.724%.
With `Cc1cnn(CC2CN(Cc3csc(C4CCCC4)n3)CCO2)c1` (stereo not drawn), the “Percent Effect” value is given as 109.2%.
The same measure for `O=S(=O)(C1CC1)N1CC[C@H](OCC2CC2)[C@@H]1Cc1ccncc1`: -12.77%; for `c1cnnc(NCC2CN(CCn3cncn3)CCO2)c1` (stereo not drawn): -18.76%; for `CS(=O)(=O)c1cccc2c1CCCN2C(=O)Cc1cccc(F)c1`: 14.6%.
Consider `CCn1ccnc1CN(C)c1cc(N(C)C)ncn1`, for which the “Percent Effect” value is 12.61%.
Take `COc1ccccc1CCNC(=O)NC(C)COCC(F)(F)F` (stereo not drawn): the “Percent Effect” value is -18.36%.
In the case of `Cc1cccc(-c2nc(CNC3CCc4ncnn4C3)no2)c1` (stereo not drawn), the “Percent Effect” value is recorded as 121.2%.
Consider `COc1ccnc(CN(C)C(=O)CSc2nnc(N)s2)c1`, for which the “Percent Effect” value was 0.9714%.
Turning to `CC(C)c1noc(C(C)N2CCC(c3nc4ccccc4[nH]3)CC2)n1` (stereo not drawn), the “Percent Effect” value is recorded as 10.92%.
As to `CNC(=O)C(NC(=O)CCc1cccc(OC2CCCC2)c1)C(C)C` (stereo not drawn), the “Percent Effect” value is -3.816%.
Regarding `Cc1noc(C)c1CN(C)CCc1nc(-c2cccc(Cl)c2)no1`, the “Percent Effect” value is reported as 0.3419%.
With `O=C(O)CN1CCC(c2ccccc2)CC1`, the “Percent Effect” value is on record as -2.297%.
As to `O=C(NCCCc1ccc(F)cc1)c1ccc(N2CCOCC2)cc1`, the “Percent Effect” value is recorded as -12.9%.
Under `O=C(O)C(F)(F)F.O=C(O)C(F)(F)F.c1csc(CN2CCOCC3(CCN(C4CCOCC4)C3)C2)n1` (stereo not drawn) stands 4.386%.
As to `Cc1cnn(-c2cccc(N3CCCCC3)n2)c1`, the “Percent Effect” value was -2.755%.
Under `Cc1ccsc1CN1CCC(c2cc(C(C)C)n[nH]2)CC1` stands 15.3%.
`CCC(C)NC(=O)c1ccccc1-n1cnnn1` (stereo not drawn): the “Percent Effect” value is -7.012%.
In the case of `CCOc1cccc(C2CC(=O)NCc3nc(N)sc32)c1` (stereo not drawn), the “Percent Effect” value is 2.31%.
On to `O=C(NCC1COCCO1)c1csc(Cc2ccccc2)n1` (stereo not drawn), for which the “Percent Effect” value is -4.558%.
On to `CC(=O)NCCCOc1c(C)cccc1Cl`, for which the “Percent Effect” value amounted to -7.084%.
The same measure for `COC(=O)[C@@H]1Cc2[nH]cnc2CN1Cc1cc2ccccc2o1`: 9.178%.
In the case of `COCCN(CCC#N)S(=O)(=O)c1cc(F)ccc1F`, the “Percent Effect” value is 6.072%.
For the molecule `COc1ccc(CN2CCN(CC3CC3)[C@@H]3CS(=O)(=O)C[C@@H]32)cc1O`, the “Percent Effect” value was 13.23%.
For `COc1ccnc(NC2CCN(CC(=O)Nc3ccccc3)CC2)n1`, the “Percent Effect” value is listed as -1.982%.
With `CC(C)N1CCOCC2(CN(Cc3cccs3)CCO2)C1.O=C(O)C(F)(F)F.O=C(O)C(F)(F)F` (stereo not drawn), the “Percent Effect” value is given as 7.639%.
As for `COCCOCC(=O)Nc1ccccc1F`, the “Percent Effect” value is given as 116.5%.
Under `CN1CC(C(=O)NCCc2ccn(-c3ccc(F)cc3)n2)CC1=O` (stereo not drawn) stands -45.08%; under `O=C(CCCc1cccs1)N1CCC(N2CCNC2=O)CC1`, 94.13%.
As for `CCN1C[C@H]2CCN(C(=O)Nc3ccccc3C)CC[C@H]2S1(=O)=O`, the “Percent Effect” value was 5.146%.
On to `OC(CN(Cc1ccccc1)Cc1ccncc1)c1ccco1` (stereo not drawn), for which the “Percent Effect” value worked out at 6.092%.
For the molecule `CC1(C)CN(C(=O)c2cnc(-c3ccccn3)nc2)CC[C@]1(C)O`, the “Percent Effect” value is -14.16%.
In the case of `CC(C)Cc1nnc2sc(-c3cc(C(C)C)n[nH]3)nn12`, the “Percent Effect” value was determined as 131.5%.
The same measure for `CC(C)c1nc(C2CCCN2c2ncc(C(N)=O)cc2Cl)no1` (stereo not drawn): -26.86%.
The same measure for `Cc1cc(N2CCOC(C)(C(=O)N(C)C)C2)ncn1` (stereo not drawn): 147.4%; for `N#Cc1ccc(OCCCN2CCc3cncnc3C2)cc1`: -6.561%.
As to `CC(C)CN1CCCn2nc(CNC(=O)CCN)cc2C1`, the “Percent Effect” value was -4.677%.
The same measure for `CS(=O)(=O)Nc1cccc(CNC(=O)CCNC(=O)c2cccs2)c1`: 4.351%.
For the molecule `CN(c1nc(Cn2cc(Br)ccc2=O)cs1)C1CC1`, the “Percent Effect” value is -13.88%.
On to `CCOC(=O)c1nc(COc2ccc(CC(N)=O)cc2)no1`, for which the “Percent Effect” value stood at 100.5%.
Regarding `O=C(CN1CCCCC1Cn1cncn1)NCc1ccccn1` (stereo not drawn), the “Percent Effect” value was -8.236%.
As for `O=C1NCCCCC1NC(=O)N1CCCc2cc(F)ccc21` (stereo not drawn), the “Percent Effect” value is recorded as -6.196%.
The same measure for `CCOc1ccc(Cl)cc1CNCCCn1ccnc1`: -4.437%.
For the molecule `Cn1cc(CNC(=O)C2COCC(=O)N2Cc2ccccc2)cn1` (stereo not drawn), the “Percent Effect” value is given as -3.917%.
In the case of `Fc1cccc(CNCC2Cn3nncc3CO2)c1` (stereo not drawn), the “Percent Effect” value is given as -13.19%.
As to `COc1c(CNCC(O)c2cccc(F)c2)c(C)nn1C` (stereo not drawn), the “Percent Effect” value is 102.4%.
In the case of `Cc1ncc(C(=O)NC2CCc3nccn3C2)c(C(C)C)n1` (stereo not drawn), the “Percent Effect” value worked out at 126.1%.
Under `CNS(=O)(=O)c1ccc(C(=O)N2CCCC2c2ccccc2C)o1` (stereo not drawn) stands 116.1%; under `CNC(=O)c1ccc(CN2CCN(C3=NCC(C)(C)S3)CC2)cc1`, 129.2%.
Take `CN(CCO)Cc1nnc(C2CCN(C(=O)CN3CCCC3)CC2)n1C`: the “Percent Effect” value is on record as -20.27%.
With `Cc1cccc(S(=O)(=O)NC(=O)c2ccc3c(c2)nnn3C)c1`, the “Percent Effect” value is reported as -16.64%.
`O=C(O)C(F)(F)F.O=C(O)C(F)(F)F.O=C(c1ccncc1)N1CCOC2(COCCN(c3cccnc3)C2)C1` (stereo not drawn): the “Percent Effect” value is on record as -8.352%.
The same measure for `COc1ccsc1C(=O)NC1CCN(c2cccc(F)c2)CC1`: 98.27%; for `CN(CC(=O)NCCc1ccccn1)C(=O)c1cccs1`: 94.6%.
As to `CCN1CCCC(O)(CNCc2ccccn2)C1` (stereo not drawn), the “Percent Effect” value is listed as -18.44%.
Under `CC(C)CN1C(=O)COC[C@@H]1[C@H](O)c1ccc(NC(=O)C2CC2)cc1` stands -2.654%; under `O=S(=O)(NCC(O)c1ccc(C(F)(F)F)cc1)C1CC1` (stereo not drawn), -5.07%; under `Cc1noc([C@@H]2C[C@H]3OCC[C@H]3N(Cc3ccoc3)C2)n1`, 14.51%.
